Screening results as filed in PubChem BioAssay.
Rows were chosen to be rich in hits. Some 2.4% of all compounds tested hit in one or more screens of this group.
PTHR1 ag = activates the human parathyroid hormone receptor PTHR1; Potency, µM (top dose mostly 115 µM), without a hit: top-dose activation, usual class: activators; HEK293 GP2 PTHR1 cells, GloSensor cAMP luminescence, 1 h; hit rate 0.075% among 410,000; further: potency means the concentration at half of the fitted maximal effect; nearly all actives have a fitted effect of over 55% in size
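HEK-293-derived GP2 cells expressing PTHR1 and a GloSensor cAMP reporter, 3,000/well, plated overnight, given luciferin plus IBMX (each 0.5 mM as added) for 1 h at 37 °C, then compound for 1 h at 37 °C. Luminescence was read after 15 min at room temperature.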
GLP-1R agonist = GLP-1 receptor (human) agonism. AID 624172. Potency, µM (doses to about 45.6 µM), without a hit: at the top dose activation, most hits filed as activators. hit rate 0.007% among 380,000. HEK293 GLP-1R CRE-luciferase, luminescence, 4-6 h; cells express a hypersensitive GLP-1R form. P43220; further: potency means the concentration at half of the fitted maximal effect; % of control where 0% means no effect
Target sequence (P43220 whole entry, looked up): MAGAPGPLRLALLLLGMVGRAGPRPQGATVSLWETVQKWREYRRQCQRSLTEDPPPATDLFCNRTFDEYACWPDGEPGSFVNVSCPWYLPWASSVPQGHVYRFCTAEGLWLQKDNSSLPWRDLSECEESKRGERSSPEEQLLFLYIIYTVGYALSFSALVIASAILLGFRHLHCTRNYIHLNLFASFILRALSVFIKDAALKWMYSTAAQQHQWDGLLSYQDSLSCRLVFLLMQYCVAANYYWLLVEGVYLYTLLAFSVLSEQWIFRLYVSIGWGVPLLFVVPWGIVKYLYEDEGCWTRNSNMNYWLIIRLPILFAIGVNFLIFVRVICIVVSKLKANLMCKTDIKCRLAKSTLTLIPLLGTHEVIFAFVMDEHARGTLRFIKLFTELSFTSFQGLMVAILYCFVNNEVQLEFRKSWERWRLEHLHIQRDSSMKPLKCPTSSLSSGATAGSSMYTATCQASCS
GLP1R cytotox = cytotoxic in the GLP-1 receptor inverse agonist counter-screen | HEK293 cAMP-luciferase reporter cells, luminescence, 24 h | Potency, µM (highest dose often 38.3 µM), for the others: top-dose activity change, negative = inhibition, most hits filed as inhibitors | hit rate 0.13% among 410,000;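 further: loss of luciferase light is scored as toxicity; potency means the concentration at half of the fitted maximal effect; on the % scale 0 is the no-effect control and ±100 the full control effect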
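Luminescence readout: signal drop marks cytotoxicity. Plated cells grew 12 h at 37 °C, 5% CO2, received 23 nL compound for 24 h, then got luciferase reagent, read after 12 min at RT.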
TRHR agonist = agonists of human TRH receptor | activation, % at 2 µM | P34981 | hit rate 0.18% among 360,000 | TRHR cells, calcium flux fluo-8, FDSS agonist mode; in the data active means activation above about 30%; further: 0% is about no effect
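Steps: seed TRHR cells overnight; add fluo-8 no-wash Ca dye, RT 30 min–1.5 h; record 10 s baseline; pin-transfer compounds; monitor fluorescence 1 cycle/s for the agonist window. Calcium increases flag candidate agonists.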
GLP-1R inv ag = acts as inverse agonist at human GLP-1 receptor | AID 624417 | HEK293 GLP-1R CRE-luciferase, luminescence, 24 h; GLP-1R form is constitutively active | P43220 | Potency, µM (titrated, usually from 38.3 µM), without a hit: top-dose activity change, negative = inhibition, most hits filed as inhibitors | hit rate 1.6% among 410,000; further: potency means the concentration at half of the fitted maximal effect; on the % scale 0 is the no-effect control and ±100 the full control effect; nearly all actives have a fitted effect of over 55% in size
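HEK293 cells stably co-expressing a cAMP-responsive luciferase reporter and constitutively active GLP-1R were seeded, incubated 12 h, then exposed to compounds for 24 h at 37 C. Luminescence was read 12 min after detection reagent; inverse agonists lower signal.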
TRHR PAM = allosterically enhances the human TRH receptor; P34981; TRHR cells, fluo-8 calcium fluorescence, EC20 TRH enhancement; enhancement, % at 2 µM; hit rate 0.66% among 360,000; in the data active means enhancement above about 30%; further: 0% is about no effect
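Enhancer read-out: after compound pinning and an initial kinetic agonist-mode read, an EC20 of TRH (10 nM final) was injected and fluo-8 calcium signal (Ex 480/Em 530) followed at 1 s/cycle for 100 cycles in TRHR-expressing cells.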
* marks the source's active call; other numbers are inactive results; i = inactive; ? = inconclusive; nt = no result given; [ ] = another dose, or the depositor's remark. Unless noted, the call rests on the fitted dose curve; in most records, active means well fitted curve in the direction sought with a large enough effect; inconclusive means small, poorly fitted or top-dose-only effect, or another doubt; inactive means no such curve, though single readings can be large; an effect the other way counts as inactive or inconclusive.

SMILES	PTHR1 ag	GLP-1R agonist	GLP1R cytotox	TRHR agonist	GLP-1R inv ag	TRHR PAM
CC1(C)N=C(SCc2ccc(Cl)cc2)c2ccccc2N1	i	nt	-15%	1	?	2
S=C(NC1CCCCC1)N(CCc1nc2ccccc2[nH]1)C1CCCC1	-2%	-5%	?	0	10µM*	-12
CC(=O)C1=C(O)C(=O)N(c2cc(C(C)(C)C)on2)C1c1ccc(C(C)C)cc1 (stereo not given)	-1%	-8%	-19%	0	-9%	4
COc1ccc(-n2ncc3c(NC4CCCC4)ncnc32)cc1	-18%	nt	-22%	0	7.9µM*	-4
Cc1ccccc1C1c2[nH]c3ccccc3c2C[C@H]2C(=O)N(C3CCN(Cc4ccccc4)CC3)CC(=O)N12 (stereo not given in full)	nt	nt	nt	0	nt	0
CN(c1ccccc1)S(=O)(=O)c1cccc(NC(=O)CSc2ncn[nH]2)c1	-67%	1%	64%	0	16%	5
O=C(CNC(=O)c1ccc(Br)o1)NCC(=O)OCc1ccccc1	9%	5%	10%	0	2%	30*
CCCCN1CC(COCc2ccccc2)Oc2cccc(Oc3ccc(C)cc3)c2S1(=O)=O (stereo not given)	-19%	5%	1%	nt	7.9µM*	nt
COc1ccc(S(=O)(=O)NC(N)=NCCc2ccc(OC)c(OC)c2)cc1C	i	18%	3%	0	76%	3
Cc1nc(-c2cccc(NC(=O)Nc3ccc([N+](=O)[O-])cc3)c2)no1	-44%	-8%	?	2	3.5µM*	-9
CCOC(=O)N1CCN(S(=O)(=O)c2ccc3c(c2)CCN3C(=O)C2CCC2)CC1	i	-2%	-12%	0	4%	-5
CC1CN(c2ncnc3c2c(-c2ccccc2)cn3-c2ccc(F)cc2)CC(C)O1 (stereo not given)	-23%	12%	6%	1	4µM*	-1
O=C1C2C3C=CC(CC3)C2C(=O)N1c1cccc(C(F)(F)F)c1 (stereo not given)	-24%	9%	7%	1	1%	-2
CCOC(=O)CC1=C(C(=O)OCC)C(c2cccnc2)C(C#N)=C(N)O1 (stereo not given)	i	-1%	1%	0	8%	33*
CCCCCCCN1C2=NCCCN2c2ccccc21	-6%	5%	-28%	-1	10µM*	-2
O=C(O)c1ccc(NC(=O)c2ccccc2NC(=O)c2ccccc2Cl)cc1	-19%	-2%	-5%	0	16%	-3
O=C(CCl)N(Cc1cc(=O)[nH]c2ccccc12)c1ccccc1	-39%	-8%	?	0	2.8µM*	0
CN1CCC(N(C)S(=O)(=O)c2ccc(NC(=O)COc3ccc(Br)cc3Cl)cc2)CC1	?	-8%	?	4	2µM*	-6
CCN(CC)c1nc(=S)nc(NC(C)(C)C)[nH]1	i	-2%	-2%	0	-2%	-2
Oc1c(CN2CCCCC2)cc(Br)c2cccnc12	-37%	-2%	?	2	2.5µM*	0
CCOc1ccc(-c2nc(SCC(=O)NCCCOC)c(-c3ccccc3)[nH]2)cc1	i	nt	-2%	-1	0%	-1
CCCCC(=O)Nc1cc2nn(-c3ccc(OCC)cc3)nc2cc1C	-17%	nt	-1%	-1	4%	2
COc1ccc(C(=O)N/N=C/c2cc3ccccc3[nH]c2=O)cc1	i	-6%	-1%[0.307 µM]	0	0%[0.307 µM]	2
Cc1ccc(C)c(CN2C(=O)c3ccccc3S(=O)c3ccc(C(=O)NCCCN4CCCC4)cc32)c1 (stereo not given)	i	8%	-18%	3	?	2
Cc1cccc(C)c1OCCN1C(=O)NC(C)(c2ccccc2)C1=O (stereo not given)	i	3%	-11%	1	?	40*
SMILES	PTHR1 ag	GLP-1R agonist	GLP1R cytotox	TRHR agonist	GLP-1R inv ag	TRHR PAM
COc1ccc(-c2csc(N(CCCN(C)C)C(=O)c3ccccc3Cl)n2)cc1	i	-5%	?	nt	?	nt
Fc1ccccc1C1c2cccn2CCN1C(=S)Nc1cccc(Br)c1 (stereo not given)	i	-1%	-1%	-3	-8%	0
COc1nc(N(C)C)nc(-n2nnc(C(C)=O)c2C)n1	i	-6%	-5%	0	26%	1
CCc1nc2c(OCc3ccc(C(F)(F)F)cc3)cccn2c1N(C)C(=O)C1CC1	-24%	-7%	-7%	nt	14µM*	nt
CC(NC(=O)CSc1nc2sc3c(c2c(=O)n1-c1ccccc1)CCCC3)c1ccccc1 (stereo not given)	i	0%	-17%	1	8.9µM*	2
CCCn1c(C(C)Nc2nc(-c3ccc(C)cc3)cs2)nc2ccccc21 (stereo not given)	16%	6%	?	0	11µM*	-3
Cc1cccc(NCC(=O)N/N=C\c2c[nH]c3ccccc23)c1	-3%	0%	?	0	10µM*	6
COc1ccc(NC(=O)NCCc2ccc(Cl)cc2)cc1OC	i	5%	4%	-2	12%	-3
CC(C)(C)c1nnc(N/N=C/c2cc(Br)ccc2O)n(N)c1=O	-31%	-18%	?	0	3.5µM*	23
CCn1cc(S(=O)(=O)c2ccccc2)c(=O)c2cc(F)c(F)cc21	-7%	nt	-8%	0	5%	43*
Cc1ccc(CSc2nc3ccccc3cc2C=O)cc1	-14%[57.5 µM]	2%	?	3	4µM*	-7
CCCS(=O)(=O)c1ncc(Cl)c(C(=O)N(Cc2ccccc2)Cc2ccco2)n1	-93%	nt	10µM*	1	13µM*	-26
Cc1n[nH]c(C)c1S(=O)(=O)N(CC(=O)NCc1ccccc1Cl)c1ccc(C(C)C)cc1	-58%	-6%	-15%	-1	10µM*	8
O=C1/C(=C/c2ccc(F)c(F)c2)CSc2sccc21	-1%	6%	14%	0	?	0
Cc1nn(Cc2ccccc2)c(=O)c2nn(-c3ccc(Cl)cc3)c(C)c12	-19%	0%	5%	0	-7%	-13
CCC(C)Sc1cccc(-c2nc3ccc(C)cn3c2NCc2ccccc2)c1 (stereo not given)	-64%	0%	-16%	0	?	10
CCC(C)c1ccc(OCc2ccc(C(=O)O)o2)cc1 (stereo not given)	-88%	-8%	-2%	1	2µM*	1
COc1ccccc1N1CCN(C(=O)c2ccc(COc3cccc4c3OC(C)(C)C4)cc2)CC1	-40%	-20%	10%	0	7.1µM*	-3
C=CCNC(=S)NN=C1CCCCCCC1	-4%	14%	?	-1	3.5µM*	0
Cc1cccc(C)c1OCC(O)CNS(=O)(=O)c1ccccc1C(=O)N1CCOCC1 (stereo not given)	-2%	6%	-13%	0	-10%	-8
